Source: the supplement of paper PMC8728848
Shown is part of a subset that was picked to be rich in the strongest signals.

Key:
Assay in all cases: glycan array binding signal (z-score within array); higher = stronger binding
Details in all cases: glycan notation: IUPAC condensed, linker removed
[1] = molecular target: Fuc(a1-2)Gal(b1-3)GalNAc(b1-3)Gal(a1-4)Gal(b1-4)Glc
Summary of the method: (§1)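 Arrays were curated from the Consortium for Functional Glycomics database, 3228 in total, and kept only where the protein sequence was available. Binding is expressed as a within-array Z-score. This score was averaged across arrays of the same protein sequence at different concentrations or buffers and across linkers, and negative values can be read as non-binding.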

[2] = molecular target: Fuc(a1-2)[Gal(a1-3)]Gal(b1-4)GlcNAc(b1-2)Man(a1-3)[Fuc(a1-2)[Gal(a1-3)]Gal(b1-4)GlcNAc(b1-2)Man(a1-6)]Man(b1-4)GlcNAc(b1-4)GlcNAc
Summary of the method: as §1

[3] = molecular target: Fuc(a1-2)[Gal(a1-3)]Gal(b1-4)GlcNAc(b1-3)[Fuc(a1-2)[Gal(a1-3)]Gal(b1-4)GlcNAc(b1-6)]GalNAc
Summary of the method: as §1

[4] = molecular target: Fuc(a1-2)[Gal(a1-3)]Gal(b1-4)GlcNAc(b1-6)GalNAc
Summary of the method: as §1

[5] = molecular target: Fuc(a1-2)[GalNAc(a1-3)]Gal(b1-4)[Fuc(a1-3)]GlcNAc
Summary of the method: as §1

[6] = molecular target: Fuc(a1-3)[Gal(b1-4)]GlcNAc(b1-6)GalNAc
Summary of the method: as §1

[7] = molecular target: Fuc(a1-3)[Gal3S(b1-4)]Glc
Summary of the method: as §1

[8] = molecular target: Gal(a1-3)Gal(b1-4)[Fuc(a1-3)]GlcNAc(b1-2)Man(a1-3)[Gal(a1-3)Gal(b1-4)[Fuc(a1-3)]GlcNAc(b1-2)Man(a1-6)]Man(b1-4)GlcNAc(b1-4)GlcNAc
Summary of the method: as §1

[9] = molecular target: Gal(a1-4)GlcNAc
Summary of the method: as §1

[10] = molecular target: Gal(b1-3)Gal
Summary of the method: as §1

[11] = molecular target: Gal(b1-3)GlcNAc(a1-3)Gal(b1-4)GlcNAc
Summary of the method: as §1

[12] = molecular target: Gal(b1-3)GlcNAc(b1-2)Man
Summary of the method: as §1

[13] = molecular target: Gal(b1-3)GlcNAc(b1-3)Gal(b1-3)GlcNAc
Summary of the method: as §1

[14] = molecular target: Gal(b1-3)[Neu5Ac(a2-6)]GalNAc
Summary of the method: as §1

[15] = molecular target: Gal(b1-3)[Neu5Ac(a2-6)]GlcNAc(b1-4)Gal(b1-4)Glc
Summary of the method: as §1

[16] = molecular target: Gal(b1-4)Gal
Summary of the method: as §1

[17] = molecular target: Gal(b1-4)GlcNAc
Summary of the method: as §1

[18] = molecular target: Gal(b1-4)GlcNAc(b1-3)Gal(b1-4)GlcNAc(b1-2)Man(a1-3)[Gal(b1-4)GlcNAc(b1-3)Gal(b1-4)GlcNAc(b1-2)Man(a1-6)]Man(b1-4)GlcNAc(b1-4)GlcNAc
Summary of the method: as §1

[19] = molecular target: Gal(b1-4)GlcNAc(b1-3)Gal(b1-4)GlcNAc(b1-2)[Gal(b1-4)GlcNAc(b1-3)Gal(b1-4)GlcNAc(b1-6)]Man(a1-6)[Gal(b1-4)GlcNAc(b1-3)Gal(b1-4)GlcNAc(b1-2)Man(a1-3)]Man(b1-4)GlcNAc(b1-4)GlcNAc
Summary of the method: as §1

[20] = molecular target: Gal(b1-4)GlcNAc(b1-3)Gal(b1-4)GlcNAc(b1-3)GalNAc
Summary of the method: as §1

[21] = molecular target: Gal(b1-4)GlcNAc(b1-3)[GlcNAc(b1-6)]Gal(b1-4)GlcNAc
Summary of the method: as §1

[22] = molecular target: Gal3S(b1-4)Glc6S
Summary of the method: as §1

[23] = molecular target: Gal3S(b1-4)[Fuc(a1-3)]GlcNAc6S
Summary of the method: as §1

[24] = molecular target: Gal6P(b1-4)GlcNAc
Summary of the method: as §1

[25] = molecular target: GalNAc(b1-4)GlcNAc
Summary of the method: as §1

[26] = molecular target: GalNAc4S6S(b1-4)GlcNAc
Summary of the method: as §1

[27] = molecular target: Glc(a1-6)Glc(a1-6)Glc
Summary of the method: as §1

[28] = molecular target: GlcNAc(b1-2)[GlcNAc(b1-4)]Man(a1-3)[GlcNAc(b1-4)][GlcNAc(b1-2)Man(a1-6)]Man(b1-4)GlcNAc(b1-4)GlcNAc
Summary of the method: as §1

[29] = molecular target: GlcNAc(b1-3)Gal(b1-4)GlcNAc(b1-3)Gal(b1-4)GlcNAc(b1-2)Man(a1-3)[GlcNAc(b1-3)Gal(b1-4)GlcNAc(b1-3)Gal(b1-4)GlcNAc(b1-2)Man(a1-6)]Man(b1-4)GlcNAc(b1-4)GlcNAc
Summary of the method: as §1

[30] = molecular target: GlcNAc(b1-3)Gal(b1-4)GlcNAc(b1-3)Gal(b1-4)GlcNAc(b1-3)Gal(b1-4)GlcNAc(b1-3)Gal(b1-4)GlcNAc(b1-2)Man(a1-3)[GlcNAc(b1-3)Gal(b1-4)GlcNAc(b1-3)Gal(b1-4)GlcNAc(b1-3)Gal(b1-4)GlcNAc(b1-3)Gal(b1-4)GlcNAc(b1-2)Man(a1-6)]Man(b1-4)GlcNAc(b1-4)GlcNAc
Summary of the method: as §1

[31] = molecular target: GlcNAc(b1-3)Gal(b1-4)GlcNAc(b1-6)[Gal(b1-3)]GalNAc
Summary of the method: as §1

[32] = molecular target: GlcNAc(b1-4)GlcNAc
Summary of the method: as §1

[33] = molecular target: Kdn(a2-3)Gal(b1-3)GlcNAc
Summary of the method: as §1

[34] = molecular target: Kdn(a2-3)Gal(b1-4)Glc
Summary of the method: as §1

[35] = molecular target: Man(a1-2)Man(a1-2)Man(a1-3)Man
Summary of the method: as §1

[36] = molecular target: Neu5Ac(a2-3)Gal(b1-3)GlcNAc(b1-2)[Neu5Ac(a2-3)Gal(b1-3)GlcNAc(b1-4)]Man(a1-6)[Neu5Ac(a2-3)Gal(b1-3)GlcNAc(b1-2)Man(a1-3)]Man(b1-4)GlcNAc(b1-4)GlcNAc
Summary of the method: as §1

[37] = molecular target: Neu5Ac(a2-3)Gal(b1-3)GlcNAc6S
Summary of the method: as §1

[38] = molecular target: Neu5Ac(a2-3)Gal(b1-4)GlcNAc(b1-2)Man
Summary of the method: as §1

[39] = molecular target: Neu5Ac(a2-3)Gal(b1-4)[Fuc(a1-3)]GlcNAc(b1-6)[Neu5Ac(a2-3)Gal(b1-3)]GalNAc
Summary of the method: as §1

[40] = molecular target: Neu5Ac(a2-6)Gal(b1-4)GlcNAc(b1-2)Man(a1-3)[GlcNAc(b1-4)][Neu5Ac(a2-6)Gal(b1-4)GlcNAc(b1-2)Man(a1-6)]Man(b1-4)GlcNAc(b1-4)GlcNAc
Summary of the method: as §1

[41] = molecular target: Neu5Ac(a2-6)Gal(b1-4)GlcNAc(b1-2)Man(a1-3)[Neu5Ac(a2-3)Gal(b1-4)GlcNAc(b1-2)Man(a1-6)]Man(b1-4)GlcNAc(b1-4)GlcNAc
Summary of the method: as §1

[42] = molecular target: Neu5Ac(a2-6)Gal(b1-4)GlcNAc(b1-2)Man(a1-3)[Neu5Ac(a2-6)Gal(b1-4)GlcNAc(b1-2)Man(a1-6)]Man(b1-4)GlcNAc(b1-4)[Fuc(a1-6)]GlcNAc
Summary of the method: as §1

[43] = molecular target: Neu5Ac(a2-6)Gal(b1-4)GlcNAc(b1-2)Man(a1-6)Man(b1-4)GlcNAc(b1-4)GlcNAc
Summary of the method: as §1

[44] = molecular target: Neu5Ac(a2-6)Gal(b1-4)GlcNAc(b1-3)Gal(b1-3)GlcNAc
Summary of the method: as §1

[45] = molecular target: Neu5Ac(a2-8)Neu5Ac(a2-8)Neu5Ac
Summary of the method: as §1

B1: Gal-9-hFc (Mus musculus), O08573-2 (protein)
chain: MALFSAQSPYINPIIPFTGPIQGGLQEGLQVTLQGTTKSFAQRFVVNFQNSFNGNDIAFHFNPRFEEGGYVVCNTKQNGQWGPEERKMQMPFQKGMPFELCFLVQRSEFKVMVNKKFFVQYQHRVPYHLVDTIAVSGCLKLSFITFQTQNFRPAHQAPMAQTTIHMVHSTPGQMFSTPGIPPVVYPTPAYTIPFYTPIPNGLYPSKSIMISGNVLPDATRFHINLRCGGDIAFHLNPRFNENAVVRNTQINNSWGQEERSLLGRMPFSRGQSFSVWIICEGHCFKVAVNGQHMCEYYHRLKNLQDINTLEVAGDIQLTHVQT
glycan array binding signal (z-score) [1]: -0.29 | glycan array binding signal (z-score) [2]: 1.3 | glycan array binding signal (z-score) [3]: 4.4 | glycan array binding signal (z-score) [4]: 0.473 | glycan array binding signal (z-score) [5]: -0.286 | glycan array binding signal (z-score) [6]: 0.042 | glycan array binding signal (z-score) [7]: -0.196 | glycan array binding signal (z-score) [8]: -0.043 | glycan array binding signal (z-score) [9]: -0.452 | glycan array binding signal (z-score) [10]: 0.036 | glycan array binding signal (z-score) [11]: -0.259 | glycan array binding signal (z-score) [12]: -0.243 | glycan array binding signal (z-score) [13]: 0.085 | glycan array binding signal (z-score) [14]: 0.317 | glycan array binding signal (z-score) [15]: -0.501 | glycan array binding signal (z-score) [16]: 0.307 | glycan array binding signal (z-score) [17]: -0.167 | glycan array binding signal (z-score) [18]: 1.94 | glycan array binding signal (z-score) [19]: 3.74 | glycan array binding signal (z-score) [20]: 0.354 | glycan array binding signal (z-score) [21]: 2.07 | glycan array binding signal (z-score) [22]: 4.35 | glycan array binding signal (z-score) [23]: 3.57 | glycan array binding signal (z-score) [24]: -0.364 | glycan array binding signal (z-score) [25]: -0.176 | glycan array binding signal (z-score) [26]: -0.079 | glycan array binding signal (z-score) [27]: 0.138 | glycan array binding signal (z-score) [28]: 2.04 | glycan array binding signal (z-score) [29]: 0.436 | glycan array binding signal (z-score) [30]: -0.207 | glycan array binding signal (z-score) [31]: -0.325 | glycan array binding signal (z-score) [32]: 4.66 | glycan array binding signal (z-score) [33]: -0.153 | glycan array binding signal (z-score) [34]: 2.38 | glycan array binding signal (z-score) [35]: -0.431 | glycan array binding signal (z-score) [36]: -0.482 | glycan array binding signal (z-score) [37]: -0.023 | glycan array binding signal (z-score) [38]: 3.47 | glycan array binding signal (z-score) [39]: 0.233 | glycan array binding signal (z-score) [40]: -0.272 | glycan array binding signal (z-score) [41]: -0.448 | glycan array binding signal (z-score) [42]: -0.496 | glycan array binding signal (z-score) [43]: -0.192 | glycan array binding signal (z-score) [44]: -0.307 | glycan array binding signal (z-score) [45]: 2.03
